Results from the supplement of paper PMC6089552.
In all, about 3,200 compounds went through this assay and about 300 (9.4%) showed activity. This is one part of a sample in which actives are shown more often than they occur.

Tested on: A673/TR/shEF
Experiment: cell viability (LOESS-normalised, relative to median of negative controls) (log2 ratio); higher = more viable cells (less compound effect), active = hit call of the paper (over 3 MAD below the median)
Settings: treatment time: 72 h
How it was run: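 Doxycycline, present or absent from 24 h before compounds, was used to induce EWS-FLI1 shRNA knockdown in A673/TR/shEF Ewing sarcoma cells at 1,500 per well in 384-well plates. Cells then received library compounds at two or more concentrations, or DMSO controls, for three days. Viability was measured by CellTiter-Glo luminescence on an Envision reader, and per-plate LOESS correction, division by the negative-control median and log2 transformation followed.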

[1] = 0.25 µM, library screen: screen1, EWS-FLI1 expression: high (no doxycycline)
[2] = 0.25 µM, library screen: screen1, EWS-FLI1 expression: low (doxycycline-induced shRNA knockdown)
[3] = 2.5 µM, library screen: screen1, EWS-FLI1 expression: high (no doxycycline)
[4] = 2.5 µM, library screen: screen1, EWS-FLI1 expression: low (doxycycline-induced shRNA knockdown)
[5] = 0.25 µM, library screen: screen2, EWS-FLI1 expression: high (no doxycycline)
[6] = 0.25 µM, library screen: screen2, EWS-FLI1 expression: low (doxycycline-induced shRNA knockdown)
[7] = 2.5 µM, library screen: screen2, EWS-FLI1 expression: high (no doxycycline)
[8] = 2.5 µM, library screen: screen2, EWS-FLI1 expression: low (doxycycline-induced shRNA knockdown)
[9] = 0.103 µM, library screen: screen3, EWS-FLI1 expression: high (no doxycycline)
[10] = 0.103 µM, library screen: screen3, EWS-FLI1 expression: low (doxycycline-induced shRNA knockdown)
[11] = 0.308 µM, library screen: screen3, EWS-FLI1 expression: high (no doxycycline)
[12] = 0.308 µM, library screen: screen3, EWS-FLI1 expression: low (doxycycline-induced shRNA knockdown)
[13] = 0.926 µM, library screen: screen3, EWS-FLI1 expression: high (no doxycycline)
[14] = 0.926 µM, library screen: screen3, EWS-FLI1 expression: low (doxycycline-induced shRNA knockdown)
[15] = 2.8 µM, library screen: screen3, EWS-FLI1 expression: high (no doxycycline)
[16] = 2.8 µM, library screen: screen3, EWS-FLI1 expression: low (doxycycline-induced shRNA knockdown)
[17] = 8.3 µM, library screen: screen3, EWS-FLI1 expression: high (no doxycycline)
[18] = 8.3 µM, library screen: screen3, EWS-FLI1 expression: low (doxycycline-induced shRNA knockdown)
[19] = 25 µM, library screen: screen3, EWS-FLI1 expression: high (no doxycycline)
[20] = 25 µM, library screen: screen3, EWS-FLI1 expression: low (doxycycline-induced shRNA knockdown)

Measured: cell viability (log2)

CC(=O)N[C@@H]1[C@@H](O)[C@H](O)[C@@H](CO)O[C@H]1O
inactive: [1] 0.0385 | [2] 0.0648 | [3] 0.0809 | [4] 0.0429

CC(C)CC1NC(=O)C(Cc2ccccc2)NC(=O)C(CCN)NC(=O)C(NC(=O)C(CCN)NC(=O)C(CCO)NC(=O)C(CCN)NC=O)CCNC(=O)C(CCO)NC(=O)C(CCN)NC(=O)C(CCN)NC1=O.COc1cc(Cc2cnc(N)nc2N)cc(OC)c1OC (stereo not given)
inactive: [1] 0.0686 | [2] 0.0873 | [3] 0.182 | [4] 0.054

Cc1ccccc1N1CCN(S(=O)(=O)C[C@]23CCC(CC2NC(=O)[C@@H](N)CCS(C)(=O)=O)C3(C)C)CC1 (stereo not given in full)
inactive: [5] 0.163 | [6] 0.172 | [7] 0.18 | [8] 0.0913

CC(C)=CCCC1(C)C=Cc2c(O)c3c(c(CC=C(C)C)c2O1)OC12C(=CCCC1C(C)(C)OC2(CC=C(C)C(=O)O)C(=O)O)C3=O (stereo not given)
inactive: [1] 0.0468 | [2] -0.0618 | [3] 0.121 | [4] 0.0265

CN(C)C(=O)/N=N/C(=O)N(C)C
inactive: [5] 0.0755 | [6] 0.0201 | [7] 0.21 | [8] 0.117

CCC1=C(C)CN(C(=O)NCCc2ccc(S(=O)(=O)NC(=O)NC3CCC(C)CC3)cc2)C1=O (stereo not given)
active: [19] -0.481 | [20] -0.408
inactive: [9] 0.065 | [10] 0.0619 | [11] -0.018 | [12] 0.0454 | [13] -0.0554 | [14] -0.00949 | [15] 0.0264 | [16] -0.0201 | [17] -0.0146 | [18] -0.0784

Cc1cnc(C(=O)NCCc2ccc(S(=O)(=O)NC(=O)NC3CCCCC3)cc2)cn1
inactive: [9] 0.103 | [10] 0.0573 | [5] 0.139 | [6] -0.00978 | [11] 0.195 | [12] 0.0857 | [13] 0.143 | [14] 0.063 | [7] 0.155 | [8] 0.035 | [15] 0.0953 | [16] 0.0849 | [17] 0.13 | [18] 0.0833 | [19] 0.172 | [20] 0.135

COc1ccc(Cl)cc1C(=O)NCCc1ccc(S(=O)(=O)NC(=O)NC2CCCCC2)cc1
inactive: [9] 0.115 | [10] 0.0621 | [1] 0.0607 | [2] 0.0399 | [5] 0.171 | [6] 0.0382 | [11] 0.175 | [12] 0.0954 | [13] 0.104 | [14] 0.103 | [3] 0.0749 | [4] 0.0806 | [7] 0.0699 | [8] 0.0189 | [15] 0.125 | [16] 0.0778 | [17] 0.113 | [18] 0.0685 | [19] 0.0907 | [20] 0.0579

CC1(C)[C@@H](O[C@@H]2O[C@H](C(=O)O)[C@@H](O)[C@H](O)[C@H]2O[C@@H]2O[C@H](C(=O)O)[C@@H](O)[C@H](O)[C@H]2O)CC[C@]2(C)[C@H]3C(=O)C=C4[C@@H]5C[C@@](C)(C(=O)O)CC[C@]5(C)CC[C@@]4(C)[C@]3(C)CC[C@@H]12
inactive: [1] 0.061 | [2] 0.0758 | [3] 0.126 | [4] 0.123

NC[C@@H]1O[C@H](O[C@@H]2[C@@H](CO)OC(O[C@H]3C(O[C@H]4O[C@H](CO)[C@@H](O)[C@H](O)[C@H]4N)[C@@H](N)C[C@@H](N)[C@@H]3O)[C@@H]2O)[C@H](N)[C@@H](O)[C@@H]1O (stereo not given in full)
inactive: [1] 0.0774 | [2] 0.116 | [5] 0.171 | [6] 0.0601 | [3] 0.0937 | [4] 0.0802 | [7] 0.19 | [8] 0.0499

COc1ccc(OC)c(CN2CCN(Cc3ccc(F)cc3)CC2)c1
inactive: [1] 0.102 | [2] 0.0528 | [3] 0.106 | [4] -0.00941

CN1CCN(CCOc2cc(OC3CCOCC3)c3c(Nc4c(Cl)ccc5c4OCO5)ncnc3c2)CC1
active: [17] -0.339 | [18] -0.15 | [19] -0.476 | [20] -0.808
inactive: [9] 0.0216 | [10] 0.122 | [11] -0.0387 | [12] 0.0239 | [13] -0.075 | [14] 0.0267 | [15] -0.153 | [16] -0.0864

C[C@@H]1O[C@H](OC[C@H]2O[C@@H](Oc3c(-c4ccc(O)c(O)c4)oc4cc(O)cc(O)c4c3=O)[C@H](O)[C@@H](O)[C@@H]2O)[C@H](O)[C@H](O)[C@H]1O
inactive: [1] -0.0111 | [2] 0.0513 | [3] 0.125 | [4] 0.094

C[C@H](CCC(=O)O)[C@H]1CC[C@H]2[C@@H]3C(O)CC4=CC(=O)CC[C@]4(C)[C@H]3CC[C@]12C (stereo not given in full)
inactive: [1] 0.0418 | [2] -0.00533 | [3] 0.162 | [4] -0.0526

C[n+]1c2cc(N)ccc2cc2ccc(N)cc21
active: [7] -0.404 | 25 µM, library screen: screen2, EWS-FLI1 expression: high (no doxycycline) -4.23 | 25 µM, library screen: screen2, EWS-FLI1 expression: low (doxycycline-induced shRNA knockdown) -2.18
inactive: 0.025 µM, library screen: screen2, EWS-FLI1 expression: high (no doxycycline) 0.0847 | 0.025 µM, library screen: screen2, EWS-FLI1 expression: low (doxycycline-induced shRNA knockdown) 0.099 | [1] 0.0872 | [2] 0.141 | [5] 0.0533 | [6] 0.0413 | [3] 0.0728 | [4] 0.101 | [8] -0.0252

CCCCN1CCC(COC(=O)c2cc(Cl)c(N)c3c2OCCO3)CC1
inactive: [6] -0.0248 | [7] 0.148 | [8] 0.108
active: [5] -0.151

CC[C@H](/C=C/[C@@H](C)[C@H]1CC[C@H]2[C@@H]3CCC4=CC(=O)CC[C@]4(C)[C@H]3CC[C@]12C)C(C)C
inactive: [1] 0.0678 | [2] 0.0569 | [3] 0.0668 | [4] -0.0817

COC(=O)[C@H]1[C@H]2C[C@H]3c4[nH]c5cc(OC)ccc5c4CCN3C[C@H]2C[C@@H](OC(=O)c2cc(OC)c(OC)c(OC)c2)[C@@H]1OC
inactive: [1] 0.121 | [2] 0.17 | [3] 0.195 | [4] 0.313

COc1ccc2c(c1)[C@@]1(C)CCC(=O)C[C@H]1CC2
inactive: [1] 0.0614 | [2] 0.0537 | [3] 0.105 | [4] 0.0269

Clc1ccc(C(c2ccc(Cl)cc2)n2cc[n+](CC(OCc3ccc(Cl)cc3Cl)c3ccc(Cl)cc3Cl)c2)cc1 (stereo not given)
inactive: [5] 0.138 | [6] 0.0728 | [7] 0.0573 | [8] 0.0822

NCCCCCCNS(=O)(=O)c1cccc2c(Cl)cccc12
inactive: [1] 0.066 | [2] 0.0556 | [5] 0.156 | [6] 0.0625 | [3] 0.0432 | [4] 0.0443 | [7] 0.141 | [8] 0.102

NCCCCNS(=O)(=O)c1cccc2c(Cl)cccc12
inactive: [6] 0.0648 | [7] 0.0418 | [8] 0.0582
active: [5] -0.151

COc1ccccc1N1CCN(CCCCNS(=O)(=O)c2cccc3c(N(C)C)cccc23)CC1
inactive: [5] 0.171 | [6] 0.0777 | [7] 0.0423 | [8] 0.0929

O=C(Oc1cc(O)c2c(c1)O[C@H](c1cc(O)c(OC(=O)c3cc(O)c(O)c(O)c3)c3c(O)c(=O)cc(C4Oc5cc(O)cc(O)c5C[C@H]4O)cc13)[C@H](O)C2)c1cc(O)c(O)c(O)c1 (stereo not given in full)
inactive: [1] 0.0686 | [2] 0.0559 | [3] 0.0408 | [4] 0.0509

CC12CC[C@](C)(C(=O)O)CC1C1=CC(=O)[C@@H]3C4(C)CC[C@H](OC(=O)CCC(=O)O)C(C)(C)[C@@H]4CCC3(C)[C@]1(C)CC2 (stereo not given in full)
inactive: [1] 0.0741 | [2] -0.061 | [3] 0.0857 | [4] -0.0474

CC(=O)OC1CCC2(C)C(CCC3C2CCC2(C)C3CC3OC4(CCC(C)CO4)C(C)C32)C1 (stereo not given)
inactive: [1] 0.0872 | [2] 0.0698 | [3] 0.151 | [4] 0.0624

CC(=O)OC1CCC2(C)C(CCC3C2CC(=O)C2(C)C3CC3OC4(CCC(C)CO4)C(C)C32)C1 (stereo not given)
inactive: [1] 0.0619 | [2] 0.0314 | [3] 0.0226 | [4] 0.0969

COc1ccc(/C=C/C(=O)O)cc1O
inactive: [1] 0.0659 | [2] -0.0174 | [3] 0.0725 | [4] 0.0415

CCCCC(=O)O[C@H]1CC[C@H]2[C@@H]3CCc4cc(O)ccc4[C@H]3CC[C@]12C
inactive: [1] 0.0993 | [2] -0.0254 | [3] 0.16 | [4] 0.0807

CCC(=O)O[C@H]1CC[C@H]2[C@@H]3CCc4cc(O)ccc4[C@H]3CC[C@]12C
inactive: [1] 0.0933 | [2] 0.137 | [3] 0.162 | [4] 0.0928

C[C@]12CC[C@@H]3c4ccc(O)cc4CC[C@H]3[C@@H]1CC[C@@H]2OC(=O)CCC1CCCC1
active: [1] -0.302
inactive: [2] 0.00213 | [3] 0.197 | [4] 0.299

CS(=O)(=O)Nc1ccc([N+](=O)[O-])cc1Oc1ccccc1
inactive: [1] 0.147 | [2] 0.0914 | [5] 0.0788 | [6] -0.000657 | [3] 0.123 | [4] 0.11 | [7] 0.101 | [8] 0.0459

O=[N+]([O-])c1ccc(Oc2ccc(Br)cc2)c(C(O)[P+](=O)O)c1 (stereo not given)
inactive: 0.025 µM, library screen: screen1, EWS-FLI1 expression: high (no doxycycline) 0.0442 | 0.025 µM, library screen: screen1, EWS-FLI1 expression: low (doxycycline-induced shRNA knockdown) 0.0701 | [1] 0.235 | [2] 0.0171 | [4] -0.0253 | 25 µM, library screen: screen1, EWS-FLI1 expression: low (doxycycline-induced shRNA knockdown) -0.0834
active: [3] -0.289 | 25 µM, library screen: screen1, EWS-FLI1 expression: high (no doxycycline) -0.404
